MCF10A rerep: DNA re-replication induction in MCF 10a cells | MCF 10A DNA re-replication, Hoechst nuclear intensity, 48 h | Potency, µM (highest dose often 46.1 µM), most hits filed as activators | actives 2.9% (n = 350,000) | AID 624296; further: nearly all actives have a fitted effect of over 50% in size
HT1080-NT tox: kills 2HG-producing HT-1080-NT fibrosarcoma cells | HT-1080-NT fibrosarcoma viability, CellTiter-Glo ATP luminescence, 48 h | Potency, µM (doses to about 46.1 µM), most hits filed as cytotoxic | actives 1.6% (n = 360,000);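 further: NT is the 2HG producing partner of a matched IDH1 knockdown line; nearly all actives have a fitted effect of over 55% in size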
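HT-1080-NT; 750 cells/well; 5% FBS RPMI; 48 h compound, 37 degrees C; CellTiter-Glo luminescence; curve fitting and curve-class assignment.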
KB-V1 MDR tox: KB-V1 MDR subline cytotoxicity; AID 1347076; actives 3.4% (n = 400,000); KB-V1 MDR cells viability, CellTiter-Glo, 72 h; Potency, µM (doses to about 46.1 µM), most hits filed as cytotoxic; further: nearly all actives have a fitted effect of over 60% in size
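qHTS viability screen in drug-selected KB-V1 MDR cells: 72 h compound treatment at 37 degrees C, ATP luminescence end point.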
HT1080 IDH1KD tx: HT-1080 IDH1 knockdown cell toxicity (counter line); HT-1080 IDH1 knockdown viability, ATP luminescence, 48 h; Potency, µM (titrated, usually from 46.1 µM), most hits filed as cytotoxic; actives 2% (n = 360,000)
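IDH1KD HT-1080 cells, 750/well, RPMI + 5% FBS; compound pinned after 2 h settling; 48 h, 37 °C; CellTiter-Glo luminescence; % activity normalised to DMSO and no-cell wells; curves fitted, classed by r2 and efficacy.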
SW480 rereplic: inducers of DNA re-replication in SW480 colon cancer cells. SW480 DNA re-replication, Hoechst DNA content imaging, 48 h. Potency, µM (top dose mostly 46.1 µM), most hits filed as activators. actives 1.8% (n = 340,000). AID 624297; further: nearly all actives have a fitted effect of over 55% in size
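Treated cells incubate 48 hr (37 C, 5% CO2), are stained 40 min with Hoechst, and nuclear fluorescence is enumerated; a rise in nuclei with high DNA signal marks re-replication.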
KB-3-1 tox: kills parental KB-3-1 adenocarcinoma cells; KB-3-1 viability, CellTiter-Glo ATP luminescence, 72 h; Potency, µM (titrated, usually from 46.1 µM), hits mostly cytotoxic; actives 1.4% (n = 400,000); AID 1347075; further: nearly all actives have a fitted effect of over 60% in size
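Screening of KB-3-1 cells (DMEM, 10% FBS, phenol-red free) ran from lowest to highest compound concentration; after 72 h at 37 °C viability was read luminescently and curves fitted.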
Hits are given with their value; 0 = inactive; ? = inconclusive; - = not tested or not shown; ! = a repeat was not active; [ ] = remark or other dose. Sampled rows, rich in hits. Any-hit rate of the full collection: about 8%. The call rests on the fitted dose curve; in most records, active means well fitted curve in the direction sought with a large enough effect; inconclusive means small, poorly fitted or top-dose-only effect, or another doubt; inactive means no such curve, though single readings can be large; an effect the other way counts as inactive or inconclusive.

SMILES	MCF10A rerep	HT1080-NT tox	KB-V1 MDR tox	HT1080 IDH1KD tx	SW480 rereplic	KB-3-1 tox
CCOc1ccccc1C(=O)NCC(=O)OCc1c(C)noc1C	0	0	0	0	0	0
O=C(Cc1cccs1)Nc1nnc(Cc2ccccc2)s1	0	0	?	0[9.24 µM]	0	0
O=C(N=C1SC2CS(=O)(=O)CC2N1c1ccc(Cl)cc1)C1CCCO1 (centres undefined)	0	0	0	0	0	0
CCc1[nH]nc2c1C1(CCOC1C)C(C#N)=C(N)O2 (centres undefined)	0	0	0	0	0	0
O=C(CNC(=O)c1ccc2c(c1)OCO2)N/N=C/c1cc(Br)ccc1O	0	?	0	12µM	4.1µM	?
CC(C)(C)C(=O)NC(=S)NNC(=O)c1ccc(Cl)cc1Cl	0	9.2µM	?	18.4µM	?	?
Cc1ccc(N(CC(=O)Nc2ccccc2-c2ccccc2)S(=O)(=O)c2ccccc2)c(C)c1	21µM	0	0	0	0	0
CC(C)(CNC(=O)CNC(=O)c1ccccc1F)N1CCOCC1	0	0	0	0	0	0
CC(OC(=O)c1cccc(N2C(=O)c3ccccc3C2=O)c1)C(=O)Nc1ccc(N(C)C)cc1 (centres undefined)	0	0	0	0	0	0
Cc1cc(O)c2c(-c3ccccc3)cc(=O)oc2c1	0	0	0	?	0	0
Cc1ccccc1OCc1n(CC(=O)OC2CC(C)CCC2C(C)C)c2ccccc2[n+]1C (centres undefined)	1.8µM!	16µM	0	7.3µM	?	?
Cc1cc(CC(C)CC(C)(C)C)n(O)c(=O)c1 (centres undefined)	11µM	-	0	-	?	0
CC(=O)N1CCN(C(=O)c2cc(C)nc3ccccc23)CC1	?	0	0	0	0	0
COCCn1c(C)cc(C(=O)COC(=O)c2n[nH]c3ccccc23)c1C	?	0	9.2µM	0	0	0
COc1ccccc1NS(=O)(=O)c1cn(C)c(C)n1	-	-	?	-	-	0
CC(=O)NC1=NN(C(C)=O)C(C)(c2ccccc2)S1 (centres undefined)	0	2µM	7.3µM	7.1µM	0	8.2µM
COC(=O)[C@]12CCCCC=C1N(CCc1ccc(OC)c(OC)c1)C(=O)[C@H](CC(=O)NCc1cccc3ccccc13)C2	-	?	21µM	?	-	0
CCN(CC)C(=S)Nc1ccc(Cl)c(Cl)c1	0	0	23.1µM	0	0	?
COc1ccc(-c2oc(NC(=O)CSc3nncn3C)c(C#N)c2-c2ccc(OC)cc2)cc1	13µM	?	0	16µM	0	?
Cc1csc(NC(=O)c2cc3c(s2)-c2ccccc2OC3)n1	15µM	0	0	0	0	0
Cc1ccc(C)c(NC(=O)CCC(=O)N/N=C/c2cc([N+](=O)[O-])ccc2O)c1	?	0	?	?	?	?
O=C(CCCC(=O)Nc1cccc(Br)c1)N/N=C/c1cc([N+](=O)[O-])ccc1O	0	0	0	?	?	?
O=C(CCc1ccccc1)NNC(=O)c1ccco1	0	0	0	0	0	0
Cc1cccc(N2CCC(N3CCN(C4CCCCC4)C(CCO)C3)CC2)c1C (centres undefined)	16µM	0	0	0	0	0
CS(=O)(=O)N1CCN(c2ccc(NC(=S)NC(=O)c3cccs3)cc2)CC1	0	0	0	0	0	0
SMILES	MCF10A rerep	HT1080-NT tox	KB-V1 MDR tox	HT1080 IDH1KD tx	SW480 rereplic	KB-3-1 tox
COC(=O)c1ccc(NC(=O)C2CC(=O)OC2c2ccccc2)cc1 (centres undefined)	0	0	0	0	0	0
O=C(Nc1ncc(Cc2ccc(SC(F)F)cc2)s1)c1ccc(OC(F)F)cc1	?	0.073µM	0.33µM	0.046µM	?	0.21µM
O=C(C[n+]1ccccc1)c1ccc(NC(=O)c2ccccc2)cc1	0	0	0	0	0	0
c1ccc2c(c1)CC/C2=N/Nc1nc2ccccc2[nH]1	23µM	?	?	?	?	0
CC(C)[C@H](N)c1nnc(SCc2ccc(Cl)cc2)o1	0	0	16.4µM	0	0	0
CCCc1cnc(NCCNCC(O)COc2ccc(Cl)c(Cl)c2)nc1 (centres undefined)	?	18.4µM	?	20.6µM	?	0
CCCc1cc(=O)n2[nH]cc(-c3ccc(Cl)cc3)c2n1	?	?	7.3µM	?	18µM	16µM
COc1ccc2[nH]c(=O)c(CN(C(C)=O)C3CCCCC3)cc2c1	0	0	0	0	0	0
CC(=O)Nc1ccc(NC(=O)CSc2ncc(C(=O)Nc3ccccc3)c(=O)n2C)cc1	?	?	0	14.6µM	0	?
CC(C)(C)NC(=O)C(Cc1ccccc1)NS(=O)(=O)c1ccc2c(c1)CCC(=O)N2 (centres undefined)	0	0	0	0	0	0
Cc1ccc(N/C(CSC(N)=O)=N\S(=O)(=O)c2ccc(C)cc2)cc1	0	0	0	0	0	0
COC(=O)C(C)SC1=N/C(=C/c2ccc(-n3cncn3)cc2)C(=O)N1 (centres undefined)	16µM	0	0	0	?	0
CCOC(=O)N1CCc2c(sc3c2C(=O)NC(c2ccc(C(=O)OC)cc2)N3)C1 (centres undefined)	-	-	0	-	-	0
O=C(CNC(=O)C1CCCCC1)Nc1cc(Cl)ccc1Cl	0	0	21µM	0	0	0
O=C(c1ccc(S(=O)(=O)c2ccccc2Cl)c([N+](=O)[O-])c1)N1CCN(Cc2ccccc2)CC1	?	0	2.3µM	?	21µM	?
Cc1ccccc1/C=C/c1cc[n+](C)cc1	0[9.22 µM]	0	0	0	0	?
CCOC(=O)[C@]12CCCC=C1N(Cc1ccccc1)C(=O)[C@H](CC(=O)NCC13CC4CC(CC(C4)C1)C3)C2	-	?	21µM	?	-	18µM
CCN(CC(=O)Nc1ccc(OC)c(OC)c1)CC(=O)Nc1ccccc1C(F)(F)F	0	0	0	0	0	0
COc1ccc(-c2nc3cccc(C)n3c2NCC2CCCO2)cc1O (centres undefined)	0	0	12µM	0	0	0
O=C(COC(=O)c1cc(=O)[nH]c2ccccc12)c1ccc(Br)cc1	0	0	0	0	0	0
Cc1ccc(S(=O)(=O)N2CCN(C(=O)CCC(=O)Nc3ccc(Br)c(C)c3)CC2)cc1	0	0	13µM	0	0	0
C=CCNCCOCCSc1ccc(Cl)cc1	0	0	0	0	0	0
